# Bioassay records: PubChem, National Center for Advancing Translational Sciences (NCATS)
# LDHA block = qHTS assay for inhibitors of human lactate dehydrogenase; 480,000 compounds, 0.15% hits; activity change, % (values are at about 110 or 230 µM); purified LDHA, NADH/diaphorase-resazurin fluorescence; active compounds read low; L-lactate dehydrogenase A chain (Homo sapiens), P00338; in the data active = activity change below about -30%; inconclusive = mostly about -25% to -30%;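 also: plate controls were DMSO wells for no effect and wells without enzyme for full effect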
#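 Resorufin fluorescence (ex540/em590), read at 0 and 20 min after diaphorase/resazurin addition, reports the NADH left after a 5 min room-temperature reaction of 2 nM human LDH5 with 0.06 mM NADH and 0.2 mM pyruvate.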
# DT40 TDP1 CPT = qHTS for Inhibitors of human tyrosyl-DNA phosphodiesterase 1 (TDP1): qHTS in cells in presence of CPT; chicken DT40 Tdp1-/-;hTDP1 cells + 20 nM CPT, ATP luminescence, 48 h; Potency, µM (highest dose often 46.2 µM), for inactives: at the top dose activity change, negative = growth inhibition, most hits filed as inhibitors; 420,000 compounds, 12% hits; AID 686979, 2013; also: potency is read from the fitted curve at half-maximal effect; nearly all actives have a fitted effect of over 55% in size
#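 Chicken DT40 Tdp1-/- cells complemented with human TDP1, 400 cells/well, exposed to compounds plus 20 nM camptothecin for at least 48 h at 37 C; viability read as ATP content by CellTiter-Glo luminescence.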
# IL-1B inflam inh = qHTS for Inhibitors of Inflammasome Signaling: IL-1-beta AlphaLISA Primary Screen; THP-1 LPS/ATP IL-1B secretion, AlphaLISA, 16 h; active compounds read low; activity change, % at 57.5 µM; 360,000 compounds, 4.7% hits; in the data active = activity change below about -50%; inconclusive = mostly about -30% to -49%
#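 Secreted IL-1B measured by AlphaLISA bead assay after 16 h compound exposure of THP-1 cells; compounds (final up to 57.5 uM) added 1 h before LPS (250 ng/mL) and ATP (1.25 mM) stimulation; lower signal means less secretion.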
# RORgamma inh = qHTS for inhibitors of ROR gamma transcriptional activity; Nuclear receptor ROR-gamma (Mus musculus), P51450; Drosophila S2 Gal4-RORgamma UAS-luciferase reporter, 20 h; Potency, µM (doses to about 53.6 µM), without a hit: top-dose activity change, negative = inhibition, most hits filed as inhibitors; 310,000 compounds, 5.4% hits; AID 2551, 2010; also: potency is read from the fitted curve at half-maximal effect; nearly all actives have a fitted effect of over 60% in size
# Target sequence (P51450 whole entry, looked up, the tested form may be a part): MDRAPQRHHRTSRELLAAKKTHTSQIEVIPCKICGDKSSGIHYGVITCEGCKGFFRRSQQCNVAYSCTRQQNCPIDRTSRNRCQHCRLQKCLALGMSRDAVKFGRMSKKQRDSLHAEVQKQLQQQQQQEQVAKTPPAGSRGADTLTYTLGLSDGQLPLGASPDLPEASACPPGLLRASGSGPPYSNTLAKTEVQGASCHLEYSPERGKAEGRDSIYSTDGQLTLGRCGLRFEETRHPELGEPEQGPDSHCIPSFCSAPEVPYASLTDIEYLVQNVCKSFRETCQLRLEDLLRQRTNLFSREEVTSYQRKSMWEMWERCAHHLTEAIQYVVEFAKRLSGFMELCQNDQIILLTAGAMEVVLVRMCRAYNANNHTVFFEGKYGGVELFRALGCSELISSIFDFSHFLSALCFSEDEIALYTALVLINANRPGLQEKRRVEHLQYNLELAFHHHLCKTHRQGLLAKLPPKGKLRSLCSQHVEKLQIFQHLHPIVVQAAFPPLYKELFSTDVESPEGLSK
#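 Drosophila S2 cells stably expressing Gal4-DBD/mouse RORγ fusion under metallothionein promoter plus UAS-luciferase; compound 1 h, then 700 uM CuSO4 induction for 20 h at ambient temperature; inhibition read as reduced luminescence.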
# Gal4-VP16 FLuc = VP16 counterscreen qHTS for inhibitors of ROR gamma transcriptional activity. Drosophila S2 Gal4-VP16 UAS-luciferase, luminescence, 20 h. Potency, µM (titrated, usually from 53.6 µM), inactives show at the top dose activity, negative = inhibition, most hits filed as inhibitors. 310,000 compounds, 3.5% hits;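 also: Gal4-VP16 expression switched on by copper sulfate through the metallothionein promoter; potency is read from the fitted curve at half-maximal effect; nearly all actives have a fitted effect of over 50% in size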
# TDP1 cell noCPT = qHTS for Inhibitors of human tyrosyl-DNA phosphodiesterase 1 (TDP1): qHTS in cells in absence of CPT; DT40 Tdp1-/- hTDP1 cells, no CPT, ATP luminescence, 48 h; Potency, µM (series often up to 46.2 µM), inactives show at the top dose activity change, negative = growth inhibition, usual class: inhibitors; 420,000 compounds, 15% hits; AID 686978, 2013; also: potency is read from the fitted curve at half-maximal effect; nearly all actives have a fitted effect of over 55% in size
#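 A cellular qHTS used chicken DT40 cells lacking endogenous Tdp1 but carrying stably transfected human TDP1. Compounds were applied without camptothecin, and cell growth kinetics were judged by ATP-dependent luminescence after ≥48 hr.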
# Starred values were filed as active, the others as inactive; ? = inconclusive; · = no result shown; ! = repeats disagree; [ ] = dose if it differs, or a comment. A selection: hits, their analogues and other compounds. The true share with any hit is near 18%. Unless noted, calls follow the shape of the dose curve; as a rule, active = well fitted curve in the direction sought with a large enough effect; inconclusive = small, poorly fitted or top-dose-only effect, or another doubt; inactive = no such curve, though single readings can be large; an effect the other way counts as inactive or inconclusive. Unless noted, % is scaled to controls: 0 for no effect and ±100 for the full control effect.
SMILES,LDHA block,DT40 TDP1 CPT,IL-1B inflam inh,RORgamma inh,Gal4-VP16 FLuc,TDP1 cell noCPT
COc1ccc(C(NC(C)=O)c2cc(Cl)c3cccnc3c2O)cc1 (stereo not given),6,8.2µM*,256,2µM*,1.6µM*,8.2µM*
COc1ccc(Cl)cc1N(CC(=O)N(C)C)S(=O)(=O)c1ccc(C)c([N+](=O)[O-])c1,0,?,20,5%,-9%[10 µM],21µM*
COC(=O)c1cc(-c2cc(C(F)(F)F)ccc2Cl)oc1C,4,·,·,·,·,·
CCCn1c(C2CC(=O)N(c3cccc(C(F)(F)F)c3)C2)nc2ccccc21 (stereo not given),0,·,·,·,·,·
O=C(N=C(c1ccccc1)c1ccccc1)c1ccco1,-10,·,·,·,·,·
Cc1[nH]c2ccccc2c1C1(O)C(=O)N(C(C)C)c2ccccc21 (stereo not given),0,-7%,33,-18%,0%,-5%
CC(C)(C)NC(=O)c1ccc2c(c1)N(CC(=O)N1CCCCC1)C(=O)C(C)(C)O2,-1,12%,27,0%,-4%,-22%
CCN(Cc1ccccc1)C(=O)COC(=O)c1c(C)nsc1NC,-6,15µM*,30,·,·,21µM*
O=C(NNc1cccc(Cl)n1)c1ccc(Cl)cc1Cl,0,0%,-1,-12%,-6%,2%
O=C(C[C@H]1C[C@H](C(=O)N2CCOCC2)[C@@]2(CCC3CCCC3)c3[nH]c4cc(-c5ccco5)ccc4c3CCN2C1=O)NCCN1CCOCC1,1,23µM*,-13,·,·,?
Cc1nc(NC(=O)c2ccccc2)sc1-c1csc(Nc2ccccc2)n1,5,·,·,·,·,·
C[C@@H](NC(=O)c1nc[nH]c1C(=O)N[C@@H](Cc1ccccc1)C(=O)OCc1ccccc1)c1ccccc1,1,?,46,5.6µM*,7.1µM*,18µM*
O=C(COC(=O)c1cccnc1Cl)Nc1cccc(S(=O)(=O)N2CCCCC2)c1,-12,9%,-14,31%,-6%,-16%
C=CCN=c1scc(-c2ccco2)n1/N=C/c1ccc(O)c(O)c1O,34,10µM*,-51*,3.2µM*,10µM*,5.8µM*
CCN1CCN(C(=O)c2ccc(-c3nc4ccccc4s3)s2)CC1,-4,-14%,0,16%,0%,?
O=C1CCC(C(=O)OC(C(=O)c2c[nH]c3ccccc23)c2ccccc2)=NN1 (stereo not given),-3,-21%,2,33%[10 µM],7.1µM*,8%
S=C(NCc1ccco1)N1CCN(C/C=C/c2ccccc2)CC1,2,-27%,6,13%,0%,?
CCN(CC)CCC(=O)N1c2ccccc2Sc2ccc(C(F)(F)F)cc21,·,-129%,·,-1%,-4%,-107%
CCCCOc1cccc(NC(=O)c2cccc(C(=O)Nc3cccc(OCCCC)c3)c2)c1,-2,18µM*,·,·,·,7.3µM*
COc1cc(CN2CC(=O)N(c3ccc(C)c(Cl)c3)C2=S)cc(OC)c1OC,-1,?,-13,0%,-14%,21µM*
CCOC(=O)c1cc2n(n1)CC(C)(C(=O)NCCC(C)C)N(c1ccc(C)c(F)c1)C2=O (stereo not given),5,·,·,·,·,·
O=C(CSc1nnc2ccccn12)c1ccc(F)cc1,5,·,·,·,·,·
Cc1ccc(C(=O)NC(=S)Nc2ccccc2C(F)(F)F)c(C)c1,-3,-22%,25,3%,-11%,-19%
O=C(Nc1nc(-c2ccc(Oc3ccccc3)cc2)cs1)C1=COCCO1,-8,?,8,44%,-17%,12µM*
Cc1cc(OCC(=O)Nc2ccccc2N2CCOCC2)c(C(C)C)cc1Cl,1,16µM*,-12,·,·,15µM*
SMILES,LDHA block,DT40 TDP1 CPT,IL-1B inflam inh,RORgamma inh,Gal4-VP16 FLuc,TDP1 cell noCPT
COc1ccc(NC(=S)N(CCc2c(C)[nH]c3ccccc23)Cc2ccco2)cc1,0,?,?,?,1%,?
CCCCCCc1ccc(Nc2ccccc2)cc1O,31,·,·,·,·,·
C=CCN1c2ccccc2[C@]23C[C@@H](C(=O)OC)N(C(=O)c4cc(C)oc4C)C2=NC(C(=O)OC)=C(C(=O)OC)[C@H]13,-1,?,-65*,21%,-2%,?
CCOc1cccc(CNCc2cccnc2)c1OCc1ccc(C)cc1,2,·,·,·,·,·
O=C(COc1ccc2nc3n(c(=O)c2c1)CCC3)NC1CCCCCC1,-14,·,·,·,·,·
COc1ccccc1Oc1c(C)oc2cc(OCC(=O)Nc3ccccc3F)ccc2c1=O,-15,·,·,·,·,·
O=C1COc2ccc(C(=O)CSc3nnc(Cc4cccs4)n3-c3ccccc3)cc2N1,-8,?,-21,-16%,-29%,9.2µM*
CSc1cccc(NC(=S)N2CCC(N(C)C3CCCCC3C)CC2)c1 (stereo not given),-12,10%,-69*,13µM*,-71%,?
CN(C)c1c(Cl)cc(/C=C/c2ccnc3ccccc23)cc1Br,·,4.5µM*,·,·,·,3.5µM*
CCOc1ccc(NC(=S)Nc2cccc3cnccc23)cc1,27,?,28,18µM*,?,?
O=C(c1ccc2c(Cl)c3c(nc2c1)CCCC3)N1CCC(N2CCCCC2)CC1,0,?,-69*,11%,-13%,?
CC(C)C[C@H]1CN([C@@H](CC(C)C)CN2CCC[C@H]2CN2C(=O)C(=O)NC[C@@H]2Cc2ccc(O)cc2)C(=O)C(=O)N1CC1CCCCC1,3,?,30,·,·,29µM*
C=C1C(=O)O[C@@H]2[C@@H]1CC/C(C)=C\CC[C@@]1(C)O[C@H]21,·,·,·,3.2µM*,3.5µM*,·
CC1=C(C(=O)Nc2ccccc2)C(c2ccc(C(F)(F)F)cc2)n2ncnc2N1 (stereo not given),10,·,·,·,·,·
CCOC(=O)c1c(NC(=O)COC(=O)c2ccc(C)s2)sc2c1CC(C)(C)NC2(C)C,-4,?,-59*,·,·,18µM*
CN(Cc1cc(Cl)cc(Cl)c1)CC(C(=O)c1ccccc1)c1ccccc1 (stereo not given),-3,6.5µM*,-79*,·,·,7.3µM*
CCN(CC)C(=O)c1cccc(NC(=O)c2cc(S(=O)(=O)NCc3ccccc3)ccc2C)c1,12,·,·,·,·,·
COCCn1c(=NC(=O)CCS(=O)(=O)c2ccccc2)sc2cc(F)ccc21,-4,18µM*,-4,22%,1%,21µM*
Cc1ccc(S(=O)(=O)N(C)C)cc1NC(=O)c1ccc2ccccc2n1,-6,21µM*,19,-1%,-6%,?
Cc1c(C(=O)Nc2ccc(NC(=O)CC(C)C)cc2)cnn1-c1ccccc1F,9,·,·,·,·,·
NC(=O)CC(NC(=O)c1cccc(Br)c1)c1ccc(NC2CCCCCCC2)c([N+](=O)[O-])c1 (stereo not given),-2,?,0,14%,-2%,16µM*
COc1ccc(-n2ccnc(NCc3ccc(Cl)cc3)c2=O)cc1,-1,?,·,·,·,15µM*
Cc1ccc(C)c(CNC(=O)c2cnc3sc(N4CCCC4)nn3c2=O)c1,-12,16µM*,·,·,·,18µM*
Cn1c(=O)c2c(ncn2CC(COCc2cccc(F)c2)OCc2cccc(F)c2)n(C)c1=O (stereo not given),-6,·,·,·,·,·
COC(=O)C1C2CC3c4[nH]c5cc(OC)ccc5c4CCN3CC2CC(OC)C1OC (stereo not given),·,·,·,-7%,1%,·
O=C(Nc1ccc2oc(=O)ccc2c1)c1ccc(-c2ccc(Cl)cc2)o1,-7,-23%,15,20%,7%,-27%
